# Rows were chosen to be rich in hits. Some 2.4% of all compounds tested hit in one or more screens of this group.
# D2 ag-1 = activates the human D2 dopamine receptor. activation, % at 2 µM. hit rate 0.53% among 340,000. HEK293 T-REx D2 cells, calcium flux agonist mode. P14416. AID 485358;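 active = activation over 3 SD above normal in the single-dose calcium agonist read, cut at about 30% in these data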; also: 0% is about no effect
# Target sequence (P14416 whole entry, looked up): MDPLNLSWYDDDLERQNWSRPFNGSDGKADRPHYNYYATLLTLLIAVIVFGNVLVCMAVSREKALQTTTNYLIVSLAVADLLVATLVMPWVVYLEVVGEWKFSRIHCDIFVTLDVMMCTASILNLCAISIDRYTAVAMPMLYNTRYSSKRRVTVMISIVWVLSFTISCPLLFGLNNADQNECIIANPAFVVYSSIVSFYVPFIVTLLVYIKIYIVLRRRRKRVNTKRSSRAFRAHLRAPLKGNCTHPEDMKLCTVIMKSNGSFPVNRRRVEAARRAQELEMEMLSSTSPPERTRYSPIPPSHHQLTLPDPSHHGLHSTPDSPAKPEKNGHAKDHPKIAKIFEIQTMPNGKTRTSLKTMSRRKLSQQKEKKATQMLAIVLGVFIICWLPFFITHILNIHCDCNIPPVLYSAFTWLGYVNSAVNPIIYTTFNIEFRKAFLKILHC
#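 Tetracycline-induced HEK293 Trex cells with D2 receptor force-coupled to calcium signaling, plated overnight at 30 C and loaded with no-wash calcium dye. Calcium flux read kinetically for 180 s after compound addition; responses flag agonists.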
# D2 PAM-1 = positive allosteric modulators of human D2 dopamine receptor | P14416 | HEK293 T-REx D2, calcium flux, EC20 dopamine potentiation | potentiation, % at 10 µM | hit rate 0.34% among 340,000 | AID 485347;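 active = potentiation over 3 SD above the plate norm, cut at about 30% in these data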; also: 0% is about no effect
#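 Calcium flux readout, no-wash dye, 1 read/s. Inducible HEK293 Trex D2 line, overnight 30 C. Compound alone 180 s (agonist flags), then EC20 dopamine, another 180 s to score potentiation.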
# D2 ag-2 = human D2 receptor agonism in beta-arrestin assay | activation, % (no concentration beside the values) | P14416 | AID 624465 | DiscoveRx PathHunter D2 beta-arrestin, luminescence, 90 min; 100% = 57 uM dopamine signal | hit rate 0.084% among 360,000; in the data active = activation above about 40%; inconclusive = between about 15% and that limit
#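 Agonist mode: compounds alone added to overnight-plated D2 PathHunter cells for 90 min at 37 C, with 57 uM final dopamine (EC100) defining full response. Beta-arrestin recruitment detected by chemiluminescent reagent, read after 1 h at ambient temperature.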
# D2 PAM-2 = human D2 receptor positive allosteric modulation. DiscoveRx D2 beta-arrestin cells, luminescence, 90 min; 100% = 57 uM dopamine signal. P14416. potentiation, % (no concentration beside the values). AID 624464. hit rate 0.23% among 360,000; in the data active = potentiation above about 50%; inconclusive = mostly about 30% to 49%
#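 PathHunter D2 cells, attached overnight at 37 deg C, received compound in DMSO plus dopamine at EC20 (50 nM final) for 90 min at 37 deg C. Beta-arrestin recruitment was read as luminescence after 1 h with detection reagent at ambient temperature.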
# D2 antag = D2 dopamine receptor (human) antagonism | HEK293 TREx D2 cells, calcium flux, dopamine EC80 | inhibition, % at 10 µM | hit rate 2% among 340,000; in the data active = inhibition above about 30%; inactive = below that, where a call was filed; also: 0% is about no effect
#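 Cells plated overnight at 30 C with tetracycline; no-wash calcium dye, 30–90 min RT; 10 s baseline; compound pinned; 180 s read; EC80 dopamine added; another 180 s read.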
# * = called active by the depositor; ? = inconclusive; . = no result shown.
SMILES,D2 ag-1,D2 PAM-1,D2 ag-2,D2 PAM-2,D2 antag
Cc1ccc(C(=O)NCCc2c[nH]c3ccccc23)c(C)c1,-0.3,-26.0,-4.2,-9.9,73.8*
O=C(Nc1nnc(-c2ccccc2F)s1)C1CCCO1 (centres undefined),0.7,0.6,-1.4,2.3,39.7*
CC(NC(=O)CN(c1ccc(Cl)cc1Cl)S(=O)(=O)c1ccccc1)c1ccccc1 (centres undefined),0.2,2.1,.,.,.
CC(C)(C)SCCNC(=O)CN(c1ccccc1)S(=O)(=O)c1ccc(F)cc1,0.7,-3.6,-2.8,-0.8,32.2*
OC1(c2ccc(F)cc2)CCN(Cc2cccnc2)CC1,1.3,-30.0,-6.4,-15.4,33.8*
CCCNC(=O)CSc1nc2ccc(OCC)cc2s1,0.8,13.0,-3.1,-1.1,35.2*
Cc1ccc(C)c(CSc2nc(-c3ccccc3F)nc3c2Cc2c(CO)cnc(C)c2O3)c1,1.1,-5.9,.,.,.
CCCS(=O)(=O)NCCc1sc2nc(-c3ccc(Cl)cc3)nn2c1C,.,1.1,.,.,.
O=C(NCCSc1c[nH]c2ccccc12)c1c(F)cccc1F,0.4,5.1,-1.7,0.5,4.3
CN(CC1CCN(CCc2cccc(C(F)(F)F)c2)CC1)C(=O)c1ccc(F)cc1,-0.3,-19.5,5.3,-25.7,58.3*
CCOC(=O)c1sc(NC(=O)Nc2ccc(Cl)cc2)cc1C,.,2.5,4.3,2.2,38.0*
Cc1ccc(Cn2c(CN3CCC(C(=O)NCCc4ccccc4)CC3)cc3ccccc32)cc1,0.8,-5.7,.,.,.
Cn1ncc2c(Nc3cccc(C#N)c3)ncnc21,.,-7.8,.,.,.
COc1ccc(N2CCN(CC(O)COc3ccc(C(C)(C)C)cc3)CC2)cc1 (centres undefined),8.7,-2.5,.,.,.
CCCC(=O)Nc1ccc(N2CCCCC2)cc1,-0.8,-9.3,-3.1,-2.9,6.0
CCN(C(=O)Cn1cc(C(=O)c2ccc(F)cc2)c(=O)c2ccc(C)nc21)c1cccc(C)c1,-2.0,1.2,.,.,.
CCN1CCN(C(=O)C2c3cc(OC)c(OC)cc3C(=O)N(C)C2c2ccc(SC)cc2)CC1 (centres undefined),-1.1,46.4*,-3.6,-6.2,9.0
CN(c1ccc(C(=O)Nc2ccc(CC#N)cc2)cc1)S(C)(=O)=O,0.2,3.8,-2.8,0.2,40.7*
O=[N+]([O-])c1cc(-c2nc3nc4ccccc4nc3n2CCc2ccccc2)cc([N+](=O)[O-])c1,-0.2,1.6,13.5,10.6,67.5*
Cc1cc(C(C)(C)C)cc(C)c1CC1=NCCN1,23.2,-30.2,-0.6,-20.9,50.1*
O=C(Cc1ccc(Cl)cc1)Nc1ccc(N2CCN(C(=O)c3ccco3)CC2)cc1,-0.2,32.2*,1.3,-12.7,-15.8
Cc1csc(SCC(=O)Nc2cccc3nsnc23)n1,1.1,3.6,0.0,-4.3,32.7*
COc1cccc(-c2ccc3nnc(SCC(=O)N4CCCC4)n3n2)c1,0.1,-5.3,-4.4,0.6,4.9
COc1cccc(/C(O)=C2/C(=O)C(=O)N(c3ccccn3)C2c2ccc(OC)c(OC)c2)c1 (centres undefined),1.0,-8.8,0.4,2.7,31.8*
CC(C)C(=O)N(c1cc2sc(=O)oc2c2ccccc12)S(=O)(=O)c1cccs1,1.0,-6.8,?,75.3*,-12.1
SMILES,D2 ag-1,D2 PAM-1,D2 ag-2,D2 PAM-2,D2 antag
O=C(Nc1ccc(OC(F)(F)F)cc1)C1CC(=O)N(Cc2ccco2)C1 (centres undefined),-2.3,0.1,-4.9,5.9,47.3*
C/C(=N\NC(=S)Nc1cccc(C)c1)c1ccccc1,-0.7,11.8,-7.8,-40.4,-6.4
CCCc1cc(C(=O)Nc2ccc(F)c(Cl)c2)no1,0.5,-21.0,-4.4,-16.1,35.1*
CCCCCC1=CCC/C1=N\NC(=O)c1ccc2c(c1)OCO2,0.6,-3.1,1.3,-9.3,31.2*
Cc1cc(C)nc(N(C#N)Cc2ccccc2C)n1,-0.2,-2.8,0.0,-5.3,49.8*
COc1ccccc1-n1nnnc1SCc1ccccc1,-0.9,-6.1,5.1,-17.3,11.6
CCOc1ccc(N(CC)S(=O)(=O)c2cc(Br)cc3c2N(C(C)=O)C(C)C3)cc1 (centres undefined),0.1,10.5,.,.,.
OCCC1CN(Cc2cccc(-n3cccn3)c2)CCN1Cc1ccccc1 (centres undefined),0.2,-21.9,-1.8,-25.5,57.8*
CCc1ccc(C(=O)NC2=NC(c3cc(OC)ccc3OC)CC(=O)N2)cc1 (centres undefined),-0.3,15.7,.,.,.
Cc1ccc(C)c(CN2C(=O)c3ccccc3S(=O)(=O)c3ccc(C(=O)N4CCCCC4)cc32)c1,0.1,8.3,.,.,.
Cc1ccccc1NC(=O)c1c(O)c2cccc3c2n(c1=O)CCC3,0.2,-20.4,.,.,46.5*
COc1ccc(CCNC(=O)[C@H](C)NC(=O)N2CCn3c2nc2ccccc23)cc1OC,0.3,-4.0,-3.8,-8.7,37.2*
CC(NC(=O)c1ccc2c(c1)OCO2)C(c1cccs1)N1CCOCC1 (centres undefined),0.5,12.0,0.0,-9.1,0.0
CC1=Nc2ccccc2/C1=C/c1nc(-c2ccc(C)s2)oc1O,.,.,-5.0,-10.1,.
N#Cc1ccc(NC(=O)C2Cc3ccccc3CN2S(=O)(=O)c2ccc(F)cc2)cc1 (centres undefined),-0.4,7.1,.,.,.
Cc1ccc(Nc2nc(N)c([N+](=O)[O-])c(N3CCOCC3)n2)cc1C,-2.2,20.9,-9.0,-6.4,3.3
COc1ccc(CC(=O)N/N=C(\C)c2cccc(NC(=O)C3CC3)c2)cc1,-0.8,4.1,-2.6,-17.9,-2.7
COc1ccc(C(=O)c2sc3nc(C)cc(-c4cccs4)c3c2N)cc1,-1.1,8.2,1.7,-4.0,12.3
CN1CCN(c2nc3c(c(=O)n(C)c(=O)n3C)n2Cc2ccc(Cl)cc2)CC1,0.5,-6.1,-0.6,-4.8,-6.0
O=C(NCCc1nc2ccccc2[nH]1)c1cc([N+](=O)[O-])cc([N+](=O)[O-])c1,-0.5,7.0,13.9,59.4*,-10.2
Cc1cccc(C)c1OCc1cc(=O)n2c(-c3ccccc3)csc2n1,0.2,.,.,.,.
O=C1c2cccc3c(N4CCCCC4)ccc(c23)C(=O)N1c1ccccn1,37.3*,-0.3,-2.6,-4.4,-4.6
CCOc1ccc(NC(=O)CSc2nnc(C3CC3)n2C)cc1S(=O)(=O)N1CCCCC1,0.0,-5.5,-0.3,2.6,43.8*
O=C(CSCc1ccccc1Cl)NN=C1CCCCCC1,0.5,4.4,0.7,13.5,38.4*
Cc1cc(N2CCN(C)CC2)nc2ccc(NC(=S)NCCN3CCc4ccccc4C3)cc12,-0.8,-25.0,-0.4,-20.4,14.5
Fc1ccc2c(c1)-c1nc(-c3ccccc3)cc(-c3ccccc3)c1CO2,-1.1,17.1,.,.,.
COc1ccc(-c2cc(C(C)=O)c(C)n2CCC(=O)Nc2ccc(C)c(Cl)c2)cc1,-0.1,1.9,.,.,.
CNC(=S)N/N=C/c1ccccc1OCC(=O)O,2.0,14.0,-3.1,-4.6,31.4*
CC1(C(=O)O)CCC(C(=O)Nc2ccc(OC(F)(F)Cl)cc2)C1(C)C (centres undefined),0.9,-5.2,2.4,-7.6,42.8*
